Measurements from PubChem BioAssay AID1159580 (chemical genetic matrix, 2015).
“And” between values parts separate entries of the source, which are not always exact repeats. Identical values can stand only once. Among all 5,500 compounds or so, about 2,000 (36%) were called active. Inconclusive results (about 18%) are left out. Rule as the data show it: active = normalized growth mostly below about 0.91 (no sharp cut-off); inconclusive = no clear call, values can overlap the other calls; inactive = mostly above about 0.92. This is one part of the list.

Assay: chemical genetic growth profiling, strain panel (AID 1159580);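 also: tested at 20 µM; growth read once vehicle control cultures reached saturation at 30 °C; 1 = growth at the plate median or of vehicle wells; lower values mean less growth of the strain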
Conditions: S. cerevisiae deletion strains, growth OD

Measured: normalized growth

C[C@@H]1O[C@@H](O[C@H]2[C@@H](Oc3cc(O)c4c(c3)O[C@H](c3ccc(O)cc3)CC4=O)O[C@H](CO)[C@@H](O)[C@@H]2O)[C@H](O)[C@H](O)[C@H]1O
inactive: locus YAL013W, strain DEP1, stronger effect = lower value 1 | locus YAL021C, strain ccr4, stronger effect = lower value 0.969 | locus YAL026C, strain drs2, stronger effect = lower value 0.977 | locus YAL030W, strain snc1, stronger effect = lower value 0.956 | locus YBL061C, strain skt5, stronger effect = lower value 0.96 | locus YBR009C, strain hhf1, stronger effect = lower value 0.971 | locus YBR021W, strain FUR4, stronger effect = lower value 1.02 | locus YBR023C, strain chs3, stronger effect = lower value 0.978 | locus YBR171W, strain sec66, stronger effect = lower value 0.977 | locus YBR229C, strain ROT2, stronger effect = lower value 0.956 | locus YBR231C, strain swc5, stronger effect = lower value 0.97 | locus YBR279W, strain paf1, stronger effect = lower value 0.975 | locus YCL011C, strain gbp2, stronger effect = lower value 0.957 | locus YCL016C, strain dcc1, stronger effect = lower value 0.972 | locus YCL029C, strain bik1, stronger effect = lower value 0.991 | locus YCL061C, strain MRC1, stronger effect = lower value 0.985 | locus YCL069W, strain vba3, stronger effect = lower value 0.97 | locus YCR088W, strain abp1, stronger effect = lower value 0.979 | locus YDL005C, strain med2, stronger effect = lower value 0.967 | locus YDL035C, strain GPR1, stronger effect = lower value 0.996 | locus YDL040C, strain nat1, stronger effect = lower value 0.981 | locus YDL074C, strain BRE1, stronger effect = lower value 0.975 | locus YDL101C, strain DUN1, stronger effect = lower value 0.977 | locus YDL134C, strain PPH21, stronger effect = lower value 0.956 | locus YDL185W, strain tfp1, stronger effect = lower value 0.992 | locus YDL192W, strain arf1, stronger effect = lower value 0.995 | locus YDR001C, strain nth1, stronger effect = lower value 0.954 | locus YDR069C, strain doa4, stronger effect = lower value 0.97 | locus YDR101C, strain arx1, stronger effect = lower value 0.997 | locus YDR137W, strain rgp1, stronger effect = lower value 0.983 | locus YDR150W, strain NUM1, stronger effect = lower value 0.977 | locus YDR159W, strain sac3, stronger effect = lower value 0.978 | locus YDR162C, strain NBP2, stronger effect = lower value 0.992 | locus YDR195W, strain ref2 0.956 | locus YDR297W, strain sur2, stronger effect = lower value 0.984 | locus YDR318W, strain mcm21, stronger effect = lower value 0.994 | locus YDR334W, strain swr1, stronger effect = lower value 0.942 | locus YDR335W, strain msn5, stronger effect = lower value 0.969 | locus YDR388W, stronger effect = lower value 1 | locus YDR392W, strain spt3, stronger effect = lower value 0.934 | locus YDR502C, strain sam2, stronger effect = lower value 1 | locus YEL003W, strain gim4, stronger effect = lower value 0.967 | locus YEL037C, strain rad23, stronger effect = lower value 0.966 | locus YEL061C, strain CIN8 (second series), stronger effect = lower value 0.964 | locus YEL061C, strain CIN8, stronger effect = lower value 1 | locus YER015W, strain faa2, stronger effect = lower value 0.959 | locus YER016W, strain bim1, stronger effect = lower value 0.971 | locus YER110C, stronger effect = lower value 0.986 | locus YER111C, strain swi4, stronger effect = lower value 0.983 | locus YER155C, strain BEM2 (second series), stronger effect = lower value 0.972 | locus YER155C, strain BEM2, stronger effect = lower value 1.01 | locus YER167W, strain BCK2, stronger effect = lower value 1 | locus YFR010W, strain ubp6, stronger effect = lower value 0.954 | locus YGL078C, strain dbp3, stronger effect = lower value 0.991 | locus YGL086W, strain mad1, stronger effect = lower value 0.998 | locus YGL167C, strain pmr1, stronger effect = lower value 0.977 | locus YGL173C, strain kem1, stronger effect = lower value 0.946 | locus YGL227W, strain vid30, stronger effect = lower value 0.975 | locus YGL240W, strain doc1, stronger effect = lower value 0.991 | locus YGL248W, strain PDE1, stronger effect = lower value 0.979 | locus YGL253W, strain hxk2, stronger effect = lower value 0.977 | locus YGR078C, strain PAC10, stronger effect = lower value 0.987 | locus YGR135W, strain pre9, stronger effect = lower value 1 | locus YGR229C, strain SMI1, stronger effect = lower value 0.987 | locus YGR252W, strain gcn5, stronger effect = lower value 0.991 | locus YHR013C, strain ard1, stronger effect = lower value 0.943 | locus YHR027C, strain rpn1, stronger effect = lower value 0.959 | locus YHR030C, strain SLT2, stronger effect = lower value 0.99 and 1 | locus YHR079C, strain IRE1 (second series), stronger effect = lower value 0.999 | locus YHR079C, strain IRE1, stronger effect = lower value 0.989 | locus YHR094C, strain hxt1, stronger effect = lower value 0.996 | locus YHR129C, strain ARP1, stronger effect = lower value 0.993 | locus YHR142W, strain chs7, stronger effect = lower value 0.921 | locus YHR200W, strain rpn10, stronger effect = lower value 1 | locus YIL066C, strain RNR3, stronger effect = lower value 0.976 | locus YIL073C, strain SPO22, stronger effect = lower value 0.946 | locus YIL125W, strain kgd1, stronger effect = lower value 0.999 | locus YIR030C, strain dcg1, stronger effect = lower value 0.986 | locus YJL092W, strain hpr5, stronger effect = lower value 0.967 | locus YJL095W, strain BCK1 (second series), stronger effect = lower value 0.968 | locus YJL095W, strain BCK1, stronger effect = lower value 0.998 and 1 | locus YJL115W, strain asf1, stronger effect = lower value 0.938 | locus YJL129C, strain trk1, stronger effect = lower value 0.939 | locus YJL134W, strain LCB3, stronger effect = lower value 0.985 | locus YJL154C, strain vps35, stronger effect = lower value 0.961 | locus YJL164C, strain tpk1, stronger effect = lower value 0.98 | locus YJL166W, strain qcr8, stronger effect = lower value 0.977 | locus YJL168C, strain set2, stronger effect = lower value 1 | locus YJL187C, strain SWE1 (second series), stronger effect = lower value 0.968 | locus YJL187C, strain SWE1, stronger effect = lower value 0.974 | locus YJR043C, strain POL32, stronger effect = lower value 0.995 | locus YJR066W, strain TOR1, stronger effect = lower value 0.926
